Screening data from PubChem BioAssay.
SMARCA2 activ: SMARCA2 (BRM) function activators, primary screen, cell-based, luminescence, high throughput; MG213 cells, MMTV-luciferase reporter, dexamethasone, overnight; activation, % at 9.1 µM; 370,000 compounds, 1% hits; AID 652017, 2013; in the data active means activation above about 7.8%
DAX1 inh-1: DAX1 (NR0B1) inhibitors, primary screen, cell-based, HEK293, Gal4-DAX1, luciferase luminescence; 340,000 compounds, 0.99% hits; AID 504766, 2011; HEK293 Gal4-DAX1 luciferase reporter; Nuclear receptor subfamily 0 group B member 1 (Homo sapiens), P51843; inhibition, % at 6.75 µM;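 active means inhibition above the mean over all tested compounds plus 3 SD, cut at about 4.2% in these data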;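 further: inhibition shows as a rise in luminescence from relieved DAX1 repression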
Target sequence (P51843 207-470 limits assumed): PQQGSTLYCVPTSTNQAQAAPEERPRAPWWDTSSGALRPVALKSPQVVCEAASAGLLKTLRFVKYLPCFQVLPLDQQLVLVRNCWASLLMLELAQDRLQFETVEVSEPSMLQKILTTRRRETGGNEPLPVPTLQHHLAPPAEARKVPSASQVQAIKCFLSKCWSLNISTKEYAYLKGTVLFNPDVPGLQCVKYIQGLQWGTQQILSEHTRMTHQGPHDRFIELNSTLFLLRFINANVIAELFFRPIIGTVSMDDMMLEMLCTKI
hcDAF-12 act: H. contortus DAF-12 nuclear receptor activators, primary screen, cell-based, luminescence, HEK293, lit1-tk-luc reporter. activation, % at 6.8 µM. HEK293 hcDAF-12 lit1-tk-luc reporter; 0% DMSO, 100% Δ7-dafachronic acid. 370,000 compounds, 1.4% hits;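 active means activation above the mean of all tested compounds plus 3 SD, cut at about 5.5% in these data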
hgDAF12 agonist: H. glycines DAF-12 receptor agonists, primary screen, cell-based, luminescence, HEK293, GAL4 fusion, UAS-luciferase; activation, % at 6.8 µM; AID 687014, 2013; 370,000 compounds, 1.8% hits; HEK293 GAL4-hgDAF12 UAS-luciferase reporter, agonist luminescence; normalized to butyrate control;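 active means activation above a cutoff set at the mean of all screened compounds plus 3 SD, cut at about 10% in these data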
DAX1 inh-2: DAX1 (NR0B1) inhibitors on StAR promoter, primary screen, cell-based, luminescence, SF-1 (NR5A1), full-length DAX-1. HEK293T StAR-luciferase reporter, SF-1/DAX-1 repression relief. inhibition, % at 6.8 µM. 370,000 compounds, 1.1% hits;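 active means inhibition above the mean over all tested compounds plus 3 SD, cut at about 3.6% in these data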;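 further: higher inhibition means more luminescence from relief of DAX-1 repression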
ssDAF-12 act: S. stercoralis DAF-12 nuclear receptor activators, primary screen, cell-based, luminescence, HEK293, GRIP1 co-expression, lit1-tk-luc. AID 652126, 2013. activation, % at 6.8 µM. HEK293 ssDAF-12/GRIP1 lit1-tk-luc reporter; % of 3 µM dafachronic acid response. Nuclear hormone receptor DAF-12 (Strongyloides stercoralis). 370,000 compounds, 1% hits;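 active means activation above the mean over all tested compounds plus 3 SD, cut at about 0.9% in these data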
hgDAF12 ag: H. glycines DAF-12 receptor agonists, confirmation, cell-based, luminescence, HEK293, GAL4-LBD fusion; HEK293 GAL4-hgDAF12 luciferase reporter, agonist mode; percent of butyrate response; 3,300 compounds, 80% hits; activation, % at 6.8 µM; shares compounds with hgDAF12 agonist;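 active means mean activation over triplicate wells above the hit cutoff derived from the earlier primary screen, cut at about 11% in these data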
LXRb DAF12 ctr: LXR agonists, Gal4 luciferase reporter, confirmation, counter-screen for hgDAF-12 agonist project, cell-based, luminescence, HEK293, H. glycines campaign; shares compounds with hgDAF12 agonist; 24 h; activation, % at 6.8 µM; 3,300 tested, under 10 active;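 active means mean activation of the triplicate above a set limit carried over from the primary screen, none filed active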
Large screens that a line does not name were inactive (follow-up assays come after a bar, where shown). Most compounds without a hit are left out; they make up all but 4.8% or so of the library.

CCC1(c2ccccc2)NC(=S)N(c2ccc(C)cc2)N1 (stereo not given)	none
CCOC(=O)Cc1ccc2sc(-c3ccccc3)nc2c1	hgDAF12 agonist 13 | hgDAF12 ag 14 | LXRb DAF12 ctr inactive
CC1CCCCN1CCCNC(=O)c1ccc(Br)cc1 (stereo not given)	none
COc1ccc(/C=C/C2=NNC(=O)CC2)cc1	hgDAF12 agonist 13.8 | hgDAF12 ag inactive | LXRb DAF12 ctr inactive
COC(=O)[C@@]12C[C@@H](CC(=O)NCCC(C)C)C(=O)N(Cc3ccccc3)C1=CCC(C)(C)C2	none (no result: DAX1 inh-1)
CCc1ccc(C(=O)NNC(=O)CN2C(=O)NC3(CCCC3)C2=O)cc1	none
CCn1ncc(C(=O)Nc2cccc(Cl)c2)c1C	hgDAF12 agonist 18, ssDAF-12 act 0.9 | hgDAF12 ag 12 | LXRb DAF12 ctr inactive
CC(C)=CC(=O)Nc1ccc(Br)cc1	hgDAF12 agonist 16 | hgDAF12 ag 15 | LXRb DAF12 ctr inactive
Cc1cc(C)c2cc3c(N)c(C(=O)N4CCOCC4)sc3nc2c1	none
Cn1c(NCC2CCCCC2)nc2cc(-c3ccsc3)sc2c1=O	none (no result: DAX1 inh-1)
COc1ccc(CC(=O)NCC(=O)Nc2ccccc2Br)cc1	none
CC1=C(C(N)=O)C(c2ccc(Cl)c(Cl)c2)n2ncnc2N1 (stereo not given)	none
CC(=O)Nc1ccc(C(=O)OCc2ccc(F)cc2Cl)cc1	hgDAF12 agonist 23.7 | hgDAF12 ag inactive | LXRb DAF12 ctr inactive
COC(=O)c1ccccc1NC(=O)c1sc(Cl)nc1C	none
Cc1ccc(-c2nc(C#N)c(NCC3CCCO3)o2)cc1 (stereo not given)	none
Cc1ccc(/C=N/NC(=O)c2ccncc2)o1	none
O=C(CNC(=O)c1ccc(Br)cc1)NC1CC1	none
Clc1ccc(-c2nnc(-c3ccccc3)o2)c(Cl)c1	hgDAF12 agonist 16, DAX1 inh-2 4.0 | hgDAF12 ag 16 | LXRb DAF12 ctr inactive
COC(=O)c1ccc(N2CCC(C)CC2)c(N)c1	none
O=C(/C=C/c1ccccc1)N1CCC(c2ccccc2)C1 (stereo not given)	hgDAF12 agonist 13 | hgDAF12 ag 16 | LXRb DAF12 ctr inactive
CSc1nc2ccc(NC(=O)c3ccco3)cc2s1	hgDAF12 agonist 17.5 | hgDAF12 ag 10.6 | LXRb DAF12 ctr inactive
CCn1c(C(O)c2ccccc2)nc2ccccc21 (stereo not given)	none
Cc1cccc(NC(=O)CNC(=O)[C@H]2O[C@@H](n3ccc(N)nc3=O)[C@H](O)[C@@H]2O)c1C	none (no result: DAX1 inh-1)
O=C(Cc1ccccc1[N+](=O)[O-])NCc1ccccc1Cl	hgDAF12 agonist 14 | hgDAF12 ag 14 | LXRb DAF12 ctr inactive
Cc1cccc(Nc2nc3c(s2)CCCC3)c1	hgDAF12 agonist 18 | hgDAF12 ag 16 | LXRb DAF12 ctr inactive
COc1ccc(C(=O)NC(=S)N2CCC(C)CC2)cc1Br	hgDAF12 agonist 32 | hgDAF12 ag inactive | LXRb DAF12 ctr inactive
Cc1ccc(NC(=S)NC(=O)C2CCC2)cc1C	hgDAF12 agonist 14 | hgDAF12 ag 11 | LXRb DAF12 ctr inactive
COc1ccc(/C=C/c2nnc(NC(C)=O)s2)cc1	hgDAF12 agonist 14.5 | hgDAF12 ag 16.0 | LXRb DAF12 ctr inactive
O=C(NCc1ccc(Cl)cc1)Nc1ccc(F)cc1	none
